Laboratory results as given in PubChem BioAssay AID1159580 (chemical genetic matrix, 2015).
The whole screen tested about 5,500 compounds, of which about 2,000 (36%) were called active. Not shown: some 18% with an inconclusive outcome. Cut-off read from the data, not from the text of the source: active = normalized growth mostly below about 0.91 (no sharp cut-off); inconclusive = no clear call, values can overlap the other calls; inactive = mostly above about 0.92. The list shows a part of the results.

Assay: chemical genetic growth profiling, strain panel (AID 1159580);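 note: tested at 20 µM; growth read once vehicle control cultures reached saturation at 30 °C; 1 = growth at the plate median or of vehicle wells; lower values mean less growth of the strain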
Details: growth OD
[1] = S. cerevisiae deletion strains, locus YDL101C, strain DUN1, stronger effect = lower value
[2] = S. cerevisiae deletion strains, locus YHR030C, strain SLT2, stronger effect = lower value
[3] = S. cerevisiae deletion strains, locus YAL013W, strain DEP1, stronger effect = lower value
[4] = S. cerevisiae deletion strains, locus YBR229C, strain ROT2, stronger effect = lower value
[5] = S. cerevisiae deletion strains, locus YCL061C, strain MRC1, stronger effect = lower value
[6] = S. cerevisiae deletion strains, locus YDR150W, strain NUM1, stronger effect = lower value
[7] = S. cerevisiae deletion strains, locus YEL061C, strain CIN8, stronger effect = lower value
[8] = S. cerevisiae deletion strains, locus YGR078C, strain PAC10, stronger effect = lower value
[9] = S. cerevisiae deletion strains, locus YHR087W, strain rtc3, stronger effect = lower value
[10] = S. cerevisiae deletion strains, locus YJR043C, strain POL32, stronger effect = lower value
[11] = S. cerevisiae deletion strains, locus YJR075W, strain HOC1, stronger effect = lower value
[12] = S. cerevisiae deletion strains, locus YLR039C, strain RIC1, stronger effect = lower value
[13] = S. cerevisiae deletion strains, locus YLR058C, strain SHM2 (second series), stronger effect = lower value
[14] = S. cerevisiae deletion strains, locus YLR085C, strain ARP6, stronger effect = lower value
[15] = S. cerevisiae deletion strains, locus YLR262C, strain YPT6, stronger effect = lower value
[16] = S. cerevisiae deletion strains, locus YML094W, strain GIM5, stronger effect = lower value
[17] = S. cerevisiae deletion strains, locus YMR219W, strain ESC1, stronger effect = lower value
[18] = S. cerevisiae deletion strains, locus YMR263W, strain SAP30, stronger effect = lower value
[19] = S. cerevisiae deletion strains, locus YNL128W, strain TEP1, stronger effect = lower value
[20] = S. cerevisiae deletion strains, locus YNL153C, strain GIM3, stronger effect = lower value
[21] = S. cerevisiae deletion strains, locus YNL298W, strain CLA4 (second series), stronger effect = lower value
[22] = S. cerevisiae deletion strains, locus YNL322C, strain KRE1, stronger effect = lower value
[23] = S. cerevisiae deletion strains, locus YNR030W, strain Alg12, stronger effect = lower value
[24] = S. cerevisiae deletion strains, locus YOL006C, strain TOP1, stronger effect = lower value
[25] = S. cerevisiae deletion strains, locus YPL055C, strain LGE1, stronger effect = lower value
[26] = S. cerevisiae deletion strains, locus YPL241C, strain CIN2, stronger effect = lower value
[27] = S. cerevisiae deletion strains, locus YPR135W, strain CTF4, stronger effect = lower value
[28] = S. cerevisiae strains, strain wild type, stronger effect = lower value
[29] = S. cerevisiae deletion strains, locus YGR229C, strain SMI1, stronger effect = lower value

Measured: normalized growth

O=C(N/C=C/c1ccsc1)Nc1cc(C(F)(F)F)cc(C(F)(F)F)c1
inactive: S. cerevisiae deletion strains, locus YAR019C, strain CDC15, stronger effect = lower value 0.968 | S. cerevisiae deletion strains, locus YBL105C, strain PKC1, stronger effect = lower value 0.967 | S. cerevisiae deletion strains, locus YBR135W, strain CKS1, stronger effect = lower value 0.974 | S. cerevisiae deletion strains, locus YBR136W, strain MEC1, stronger effect = lower value 0.989 | S. cerevisiae deletion strains, locus YBR160W, strain CDC28, stronger effect = lower value 0.976 | S. cerevisiae deletion strains, locus YDL017W, strain CDC7, stronger effect = lower value 0.98 | S. cerevisiae deletion strains, locus YDL028C, strain MPS1, stronger effect = lower value 0.979 | [1] 0.995 | S. cerevisiae deletion strains, locus YDL108W, strain KIN28, stronger effect = lower value 0.987 | S. cerevisiae deletion strains, locus YDL132W, strain cdc53, stronger effect = lower value 0.983 | S. cerevisiae deletion strains, locus YDR052C, strain DBF4, stronger effect = lower value 0.98 | S. cerevisiae deletion strains, locus YDR054C, strain cdc34, stronger effect = lower value 0.958 | S. cerevisiae deletion strains, locus YDR226W, strain ADK1, stronger effect = lower value 0.98 | S. cerevisiae deletion strains, locus YFL009W, strain cdc4, stronger effect = lower value 0.977 | S. cerevisiae deletion strains, locus YFL029C, strain CAK1, stronger effect = lower value 0.98 | S. cerevisiae deletion strains, locus YFR003C, strain YPI1, stronger effect = lower value 0.979 | S. cerevisiae deletion strains, locus YFR028C, strain CDC14, stronger effect = lower value 0.97 | S. cerevisiae deletion strains, locus YIL147C, strain SLN1, stronger effect = lower value 0.981 | S. cerevisiae deletion strains, locus YJL128C, strain PBS2, stronger effect = lower value 0.873 | S. cerevisiae deletion strains, locus YJR016C, strain ILV3, stronger effect = lower value 0.977 | S. cerevisiae deletion strains, locus YJR066W, strain TOR1, stronger effect = lower value 0.507 | S. cerevisiae deletion strains, locus YKL193C, strain SDS22, stronger effect = lower value 0.979 | S. cerevisiae deletion strains, locus YMR001C, strain CDC5, stronger effect = lower value 0.976 | S. cerevisiae deletion strains, locus YMR277W, strain FCP1, stronger effect = lower value 0.966 | S. cerevisiae deletion strains, locus YNL006W, strain LST8, stronger effect = lower value 0.979 | S. cerevisiae deletion strains, locus YNL161W, strain CBK1, stronger effect = lower value 0.976 | S. cerevisiae deletion strains, locus YNL207W, strain RIO2, stronger effect = lower value 0.976 | S. cerevisiae deletion strains, locus YNL222W, strain SSU72, stronger effect = lower value 0.974 | S. cerevisiae deletion strains, locus YOL078W, strain AVO1, stronger effect = lower value 0.984 | S. cerevisiae deletion strains, locus YOR061W, strain CKA2, stronger effect = lower value 0.726 | S. cerevisiae deletion strains, locus YOR119C, strain RIO1, stronger effect = lower value 0.719 | S. cerevisiae deletion strains, locus YOR329C, strain SCD5, stronger effect = lower value 0.981 | S. cerevisiae deletion strains, locus YPL209C, strain IPL1, stronger effect = lower value 0.968 | S. cerevisiae deletion strains, locus YPR025C, strain CCL1, stronger effect = lower value 0.98 | S. cerevisiae deletion strains, locus YPR106W, strain ISR1, stronger effect = lower value 0.971 | S. cerevisiae deletion strains, locus YPR111W, strain DBF20, stronger effect = lower value 0.958 | S. cerevisiae deletion strains, strain NNK1, stronger effect = lower value 0.969 | S. cerevisiae deletion strains, strain TSCII, stronger effect = lower value 0.973
active: S. cerevisiae deletion strains, locus YDL214C, strain PRR2, stronger effect = lower value 0.643 | S. cerevisiae deletion strains, locus YDR477W, strain SNF1, stronger effect = lower value 0.61 | S. cerevisiae deletion strains, locus YER123W, strain YCK3, stronger effect = lower value 0.44 | S. cerevisiae deletion strains, locus YER133W, strain GLC7, stronger effect = lower value 0.63 | S. cerevisiae deletion strains, locus YFR019W, strain FAB1, stronger effect = lower value 0.639 | S. cerevisiae deletion strains, locus YGR040W, strain KSS1, stronger effect = lower value 0.613 | S. cerevisiae deletion strains, locus YGR052W, strain FMP48, stronger effect = lower value 0.33 | S. cerevisiae deletion strains, locus YGR092W, strain DBF2, stronger effect = lower value 0.254 | [2] 0.426 | S. cerevisiae deletion strains, locus YHR079C, strain IRE1, stronger effect = lower value 0.457 | S. cerevisiae deletion strains, locus YHR082C, strain KSP1, stronger effect = lower value 0.393 | S. cerevisiae deletion strains, locus YHR205W, strain SCH9, stronger effect = lower value 0.516 | S. cerevisiae deletion strains, locus YJL095W, strain BCK1, stronger effect = lower value 0.505 | S. cerevisiae deletion strains, locus YJL157C, strain FAR1, stronger effect = lower value 0.676 | S. cerevisiae deletion strains, locus YJR066W, strain TOR1 (second series), stronger effect = lower value 0.507 | S. cerevisiae deletion strains, locus YKL048C, strain ELM1, stronger effect = lower value 0.726 | S. cerevisiae deletion strains, locus YKL067W, strain YNK1, stronger effect = lower value 0.587 | S. cerevisiae deletion strains, locus YKL101W, strain HSL1, stronger effect = lower value 0.387 | S. cerevisiae deletion strains, locus YKL203C, strain TOR2, stronger effect = lower value 0.58 | S. cerevisiae deletion strains, locus YLR113W, strain HOG1, stronger effect = lower value 0.315 | S. cerevisiae deletion strains, locus YLR133W, strain CKI1, stronger effect = lower value 0.597 | S. cerevisiae deletion strains, locus YLR403W, strain SFP1, stronger effect = lower value 0.444 | S. cerevisiae deletion strains, locus YML070W, strain DAK1, stronger effect = lower value 0.361 | S. cerevisiae deletion strains, locus YMR205C, strain PFK2 (second series), stronger effect = lower value 0.672 | S. cerevisiae deletion strains, locus YNL020C, strain ARK1, stronger effect = lower value 0.541 | S. cerevisiae deletion strains, locus YNL183C, strain NPR1, stronger effect = lower value 0.309 | S. cerevisiae deletion strains, locus YNL307C, strain MCK1 (second series), stronger effect = lower value 0.41 | S. cerevisiae deletion strains, locus YOL136C, strain PFK27, stronger effect = lower value 0.555 | S. cerevisiae deletion strains, locus YOR231W, strain MKK1, stronger effect = lower value 0.507 | S. cerevisiae deletion strains, locus YPL031C, strain PHO85, stronger effect = lower value 0.417 | S. cerevisiae deletion strains, locus YPL153C, strain RAD53, stronger effect = lower value 0.345 | S. cerevisiae deletion strains, locus YPL204W, strain HRR25, stronger effect = lower value 0.434 | S. cerevisiae deletion strains, locus YPL256C, strain CLN2, stronger effect = lower value 0.444

COc1cc(C(F)(F)F)cc(C(F)(F)F)c1C(=O)Nc1cc(C(F)(F)F)cc(C(F)(F)F)c1
inactive: [3] 1.03 | [4] 1.02 | [5] 1.02 | [1] 1.04 | [6] 1 | [7] 1.01 | [8] 1.01 | [2] 1.11 | [9] 1.04 | [10] 1.01 | [11] 1 | [12] 1.03 | [13] 0.998 | [14] 1.03 | [15] 1.01 | [16] 1.08 | [17] 1.01 | [18] 1.01 | S. cerevisiae deletion strains, locus YMR307W, strain GAS1, stronger effect = lower value 1.01 | [19] 1 | [20] 1.01 | [21] 1.03 | [22] 1.01 | [23] 1.03 | [24] 1.09 | [25] 1.07 | [26] 1.06 | [27] 1.1 | [28] 1.01

COc1ccc(NC(=O)c2cc(C(F)(F)F)cc(C(F)(F)F)c2)cn1
inactive: [3] 0.964 | [4] 0.938 | [5] 0.968 | [1] 0.928 | [6] 1.05 | [7] 0.942 | [29] 0.959 | [2] 0.826 | [9] 0.925 | [10] 0.959 | [11] 0.893 | S. cerevisiae deletion strains, locus YKL190W, strain CNB1, stronger effect = lower value 0.947 | [14] 0.781 | [16] 0.927 | [17] 0.949 | [18] 0.98 | [19] 0.953 | [20] 0.983 | [21] 0.895 | [23] 0.9 | [24] 0.867 | [25] 0.963 | [26] 0.908 | [28] 0.931
active: [8] 0.92 | [12] 0.539 | [13] 0.926 | [15] 0.636 | [22] 0.938 | [27] 0.611

CC(=O)OCC1=C(C(=O)O)N2C(=O)C(NC(=O)CSc3ccncc3)C2SC1 (stereo not given)
inactive: S. cerevisiae deletion strains, locus YAL040C, strain CLN3, stronger effect = lower value 0.974 | S. cerevisiae deletion strains, locus YCL061C, strain MRC1 (second series), stronger effect = lower value 0.991 | S. cerevisiae deletion strains, locus YER002W, strain NOP16, stronger effect = lower value 1.02 | [29] 0.99 | [18] 0.974 | S. cerevisiae deletion strains, locus YNL175C, strain NOP13, stronger effect = lower value 1 | S. cerevisiae deletion strains, locus YNL197C, strain WHI3, stronger effect = lower value 1 | S. cerevisiae deletion strains, locus YNL224C, strain SQS1, stronger effect = lower value 1 | S. cerevisiae deletion strains, locus YOR083W, strain WHI5 (second series), stronger effect = lower value 1.02 | [25] 1.01
